Measured values: PubChem BioAssay AID720604 (Broad Institute, 2013)
Measured potencies and affinities stand elsewhere. Inconclusive results are not listed. Calls of active or inactive are those of the source.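 The calls were made as follows: active = compound lowering viability with a fitted half-effect dose within twice the top dose in every timed run; inconclusive = timed runs disagree on the call; inactive = inactive in every run, including a rising signal.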

Experiment: HUVEC endothelial cell viability loss, dose response, cytotoxicity control for HRAS target identification, CellTiter-Glo ATP luminescence, 8/24/48 h, dry powder (AID 720604)
Conditions: 8-48 h; series mostly up to 35 µM

| SMILES | outcome |
| --- | --- |
| Cc1onc(C(=O)N2CCN(C(c3ccncc3)c3ccncc3)CC2)c1[N+](=O)[O-] | inactive |
| Cc1onc(C(=O)N2CCN(C(c3ccc(Cl)cc3)c3ccc(Cl)cc3)CC2)c1[N+](=O)[O-] | inactive |
